Screening data from PubChem BioAssay.
Many of the other results were omitted from the sample, so hits are more common in it than they were.
mcGAS MS inh = mouse cGAS inhibition by mass spec; Q8C6L5; recombinant mouse cGAS, cGAMP by RapidFire MS; inhibition, % at 12.5 µM; hit rate 0.18% among 130,000; AID 1259397;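 active means inhibition of cGAS enzyme activity at or above 60%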;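 further: enzyme stimulated by 45 bp dsDNA with ATP and GTP substrates; cGAMP share of summed cGAMP plus half ATP and half GTP signals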
Target sequence (Q8C6L5 whole entry, looked up): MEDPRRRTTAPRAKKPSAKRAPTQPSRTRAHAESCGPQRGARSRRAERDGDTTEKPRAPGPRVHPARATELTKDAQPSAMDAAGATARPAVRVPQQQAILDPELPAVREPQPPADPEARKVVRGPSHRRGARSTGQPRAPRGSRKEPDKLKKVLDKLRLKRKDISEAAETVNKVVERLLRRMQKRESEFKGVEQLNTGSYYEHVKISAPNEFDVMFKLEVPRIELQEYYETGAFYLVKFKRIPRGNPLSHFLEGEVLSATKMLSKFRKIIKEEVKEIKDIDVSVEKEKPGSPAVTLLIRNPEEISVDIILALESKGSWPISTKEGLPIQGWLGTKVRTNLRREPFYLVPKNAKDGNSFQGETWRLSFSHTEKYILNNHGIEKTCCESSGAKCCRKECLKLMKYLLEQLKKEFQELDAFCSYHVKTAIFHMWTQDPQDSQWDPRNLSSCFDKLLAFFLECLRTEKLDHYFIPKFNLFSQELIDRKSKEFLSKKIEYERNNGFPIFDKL
Numbers without * were called inactive; ! = repeats disagree.

SMILES	mcGAS MS inh
COc1ccc(CC(=O)N2CCCC(CCC(=O)NCc3ccc(F)c(F)c3)C2)cc1 (centres undefined)	2
CSc1ccc(C2NC(C(=O)O)CS2)cc1 (centres undefined)	-4
Cc1cc2nc(-c3ccccc3)c(=O)n(C)c2cc1C	2
CS(=O)(=O)c1ccc(Br)c(S(=O)(=O)N2CCSCC2)c1	1
COc1ccc(-n2nc(C(=O)O)c(=O)n(Cc3ccccc3F)c2=O)cc1	-8
CN(C)CC1(O)CCN(C(=O)CCCCc2ccccc2)C1 (centres undefined)	-17
Cc1cccc(C(=O)N2CCCC(CO)(Cc3ccccc3C)C2)n1 (centres undefined)	-9
COCC(=O)Nn1ccc2c(cnc3ncnn32)c1=O	-2
N#Cc1ccccc1NC(=O)c1c(-c2ccccc2)c(-c2ccccc2)n[nH]c1=O	-3
C=CCN=Cc1c(C(F)(F)F)[nH]n(-c2nc3ccccc3s2)c1=O	-15
Cc1cc(O)c(C2=Nc3cc(C(F)(F)F)ccc3SC(c3ccc(O)c([N+](=O)[O-])c3)C2)c(=O)o1 (centres undefined)	67*
S=c1[nH]nc2c3ccccc3ncn12	87*
CCc1nc(CN2CCN(C)C(C(=O)O)C2)c(C)[nH]1 (centres undefined)	6
CC(C)Oc1ccccc1C=C1C(=O)OC(c2ccccc2)OC1=O (centres undefined)	-9
Nc1c(-c2ccccc2)cnn1-c1ccc([N+](=O)[O-])cc1	-31
N=C1/C(=C/c2cccs2)C(=O)N=C2SC(Cc3ccccc3)=NN12	-11
COc1ccccc1OC(C)(C)C(=O)N1CCN(C)C(C(=O)O)C1 (centres undefined)	82*!
N#Cc1cc2[nH]c3ccccc3c2n(-c2ccc([N+](=O)[O-])cc2)c1=N	-7
CC1CN(C(C)c2ccc(F)cc2)CCO1 (centres undefined)	-2
Cc1cc(Cl)ccc1N=Cc1nc(-c2ccccc2F)oc1O	-3
Cc1ncsc1CCC(=O)N1CCC(CCC(=O)Nc2ccc3c(c2)OCCO3)CC1	-4
CCCCCn1c(=O)c2c(nc3n2CCCN3Cc2ccco2)n(C)c1=O	-2
CCn1cccc(-c2nnc(SCC(=O)Nc3ccccc3F)n2C)c1=O	-7
O=c1c(O)c(-c2ccccc2)oc2cc(O)ccc12	-8
CCCn1c(=O)n(CCC(=O)N2CCCn3ncnc32)c2ccccc21	-12
SMILES	mcGAS MS inh
O=C(NCC1CCCN(S(=O)(=O)c2ccsc2)C1)c1ccco1 (centres undefined)	-3
CN(Cc1ccncn1)c1nccc(CCC(F)(F)F)n1	-12
CN(CCNC(=O)c1ccn(-c2ccccc2Cl)n1)C1CC1	2
COc1cccc(C(O)CNC(=O)c2ccc3c(c2)NC(=O)CCS3)c1 (centres undefined)	-4
O=S(=O)(O)CC(S)CS (centres undefined)	87*
O=C1C=CC(=O)N1c1cc(Cl)cc(Cl)c1	67*
O=C1NC(=S)SC1=Cc1ccccc1[N+](=O)[O-]	2
S=c1nc(-c2ccccc2)[nH]n1CN1CCc2ccccc2C1	77*
CCCCc1nc(CN2CCCN(Cc3nccn3C)CC2)no1	-28
Cc1ccc(C)c(C(C)NS(=O)(=O)c2cccc(C#N)c2)c1 (centres undefined)	-5
COc1ccc(CNC(=O)C(=O)Nc2ccc3c(c2)N(S(C)(=O)=O)CCC3)cc1	-14
CC(C)C(NS(=O)(=O)c1ccccc1)C(=O)N1CCN(c2ccccc2Cl)CC1 (centres undefined)	-10
O=c1c(O)c(-c2cc(O)c(O)c(O)c2)oc2cc(O)cc(O)c12	94*
O=C1OC(/C=C/c2cccc(Cl)c2Cl)=NC/1=C\c1ccc([N+](=O)[O-])cc1	71*
Nc1nc(NC2CCCCC2)nc(N2CCN(Cc3ccccc3)CC2)c1[N+](=O)[O-]	-9
CC(Cc1cccs1)N(Cc1ccc(Cl)cc1)C(=O)C1CC1 (centres undefined)	-2
SCc1nc2c3ccccc3ncn2n1	95*
Cc1cc(O)c(-c2ccn[nH]2)c(=O)o1	-3
COc1ccc(Cn2cccc(C)c2=O)c(Cl)c1	-3
S=c1[nH]nc(-c2sc3ccccc3c2Cl)o1	92*
CN(Cc1cccc(C(N)=O)c1)C(=O)CC1OCCc2ccsc21 (centres undefined)	-5
O=C(c1ccc(=O)[nH]n1)N1CCN(Cc2ccc(-c3ccc(Br)cc3)s2)CC1	-2
CCOc1ccc(C2CC(c3c(O)cc(C)oc3=O)=Nc3ccccc3S2)cc1 (centres undefined)	2
COc1ccc2cc(CNC(=O)NC(C)c3ccc(F)c(F)c3)ccc2c1 (centres undefined)	2
O=C(Cn1cnc2c(nnn2Cc2ccc(F)cc2)c1=O)c1ccccc1	5
COCCn1c(O)c(C=NNc2ncnc3sccc23)c(=O)[nH]c1=S	-6
S=C(NCc1ccco1)NC1CCSc2ccccc21 (centres undefined)	0
COc1cc(CN2C(=O)CON=C2c2cc(Cl)ccc2OC)cc(OC)c1	-9
